This assay can be described thus: chemical genetic growth profiling, strain panel (AID 1159580).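 Also: tested at 20 µM; growth read once vehicle control cultures reached saturation at 30 °C; 1 = growth at the plate median or of vehicle wells; lower values mean less growth of the strain.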 Particulars: S. cerevisiae deletion strains, growth OD.
Setting [1] is: locus YAL013W, strain DEP1, active compounds read low.
The mark [2] stands for this setting: locus YDR150W, strain NUM1, active compounds read low.
Where [3] appears, read: locus YJR075W, strain HOC1, active compounds read low.
Where [4] appears, read: locus YPL241C, strain CIN2, active compounds read low.

Molecules are shown by their SMILES. Hit rate of the full screen: of about 5,500 compounds, about 2,000 (36%) were called active. Roughly 18% stayed inconclusive and do not appear here. Some of the results follow. A number with no mark means an inactive call. Rule as the data show it: active = normalized growth mostly below about 0.91 (no sharp cut-off); inconclusive = no clear call, values can overlap the other calls; inactive = mostly above about 0.92.

Consider `CSC(=NC(=O)c1c(Cl)cccc1Cl)SC`, for which the normalized growth under setting [1] is 0.886 (active); the normalized growth (locus YBR229C, strain ROT2, active compounds read low) was 0.856 (active); the normalized growth (locus YDL101C, strain DUN1, active compounds read low) was 0.866 (active); the normalized growth (locus YDL134C, strain PPH21, active compounds read low) is 0.782 (active); the normalized growth under setting [2] is 0.992; the normalized growth (locus YEL061C, strain CIN8, active compounds read low) is 0.781 (active). Further, the normalized growth (locus YGR078C, strain PAC10, active compounds read low) is 0.912 (active); the normalized growth (locus YHR030C, strain SLT2, active compounds read low) was 0.194 (active); the normalized growth (locus YHR087W, strain rtc3, active compounds read low) is 0.896 (active); the normalized growth (locus YJL187C, strain SWE1, active compounds read low) is 0.82 (active); the normalized growth (locus YJR043C, strain POL32, active compounds read low) is 0.904 (active); the normalized growth under setting [3] is 0.776 (active). Also, the normalized growth was 0.284 (active) (locus YLR039C, strain RIC1, active compounds read low); 0.924 (active) (locus YLR058C, strain SHM2 (second series), active compounds read low); 0.332 (active) (locus YLR085C, strain ARP6, active compounds read low); 0.275 (active) (locus YLR262C, strain YPT6, active compounds read low); 0.85 (active) (locus YML094W, strain GIM5, active compounds read low); 0.932 (active) (locus YMR219W, strain ESC1, active compounds read low). Further, the normalized growth is, setting by setting: (locus YMR263W, strain SAP30, active compounds read low) 0.931; (locus YMR307W, strain GAS1, active compounds read low) 0.177 (active); (locus YNL128W, strain TEP1, active compounds read low) 0.928; (locus YNL153C, strain GIM3, active compounds read low) 0.852 (active); (locus YNL298W, strain CLA4 (second series), active compounds read low) 0.636 (active); (locus YNL322C, strain KRE1, active compounds read low) 0.925 (active). Also, the normalized growth (locus YNR030W, strain Alg12, active compounds read low) is 0.747 (active); the normalized growth (locus YOL006C, strain TOP1, active compounds read low) was 0.541 (active); the normalized growth (locus YPL055C, strain LGE1, active compounds read low) is 0.919; the normalized growth under setting [4] was 0.663 (active); the normalized growth (locus YPR135W, strain CTF4, active compounds read low) was 0.313 (active).
For `NC(N)=NC(=O)Cc1c(Cl)cccc1Cl`, the normalized growth under setting [1] is 1.01; the normalized growth (locus YAL040C, strain CLN3, active compounds read low) is 0.979; the normalized growth (locus YCL061C, strain MRC1 (second series), active compounds read low) is 1; the normalized growth under setting [2] is 0.997; the normalized growth (locus YDR363W, strain ESC2, active compounds read low) was 0.997; the normalized growth (locus YER002W, strain NOP16, active compounds read low) is 1.04. The normalized growth was 1 under setting [3]; 0.996 (locus YNL175C, strain NOP13, active compounds read low); 1.02 (locus YNL197C, strain WHI3, active compounds read low); 0.971 (locus YNL224C, strain SQS1, active compounds read low); 1.01 (locus YOR083W, strain WHI5 (second series), active compounds read low); 1 under setting [4].

The values above are taken from PubChem BioAssay AID1159580 (chemical genetic matrix, 2015).
